“And” between values parts separate entries of the source, which are not always exact repeats. Equal entries are not always repeated. Structures can show the parent of a compound that is named as a salt.
The compounds below were run on Neuro-2a (assay: neurite formation score, plate-normalized to DMSO control mean 5.04 (score (0-8 scale)); higher = more or longer neurites). Conditions: 0.1 µM.
Procedure: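 Neuro-2a mouse neuroblastoma cells in PLL-coated 96-well plates were pre-treated for 1 h in DMEM(+) with each kinase inhibitor at 0.1 µM, then switched to serum-free DMEM(-) with inhibitor to induce neurite outgrowth and fixed about 2-3 h later. Three blinded observers scored neurite formation from 0 (no neurites) to 8 (long neurites on almost all cells).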
`CC(C)(C)n1nc(-c2ccc(Cl)cc2)c2c(N)ncnc21` gave a neurite formation score of 3.88.
Work on `COc1cc(N2CCC(N3CCN(C)CC3)CC2)ccc1Nc1ncnc(Nc2ccccc2S(=O)(=O)C(C)C)n1` yielded a neurite formation score of 4.38.
Work on `CCCS(=O)(=O)Nc1ccc(F)c(C(=O)c2c[nH]c3ncc(-c4ccc(Cl)cc4)cc23)c1F` [Vemurafenib (PLX4032, RG7204)] yielded a neurite formation score of 4.04.
`CCN(CCO)CCCOc1ccc2c(Nc3cc(CC(=O)Nc4cccc(F)c4)[nH]n3)ncnc2c1` [Barasertib (AZD1152-HQPA)] showed a neurite formation score of 4.58.
With `COc1cccc(-c2cc(=O)c3ccccc3o2)c1N` the neurite formation score was 5.04.
`Cc1cc2c(F)c(Oc3ncnn4cc(OC[C@@H](C)O)c(C)c34)ccc2[nH]1` showed a neurite formation score of 4.38.
`C=CC(=O)Nc1ccc(CN2C(=O)N(c3cc(OC)cc(OC)c3)Cc3cnc(Nc4ccc(N5CCN(C)CC5)cc4)nc32)cc1` was tested, and the neurite formation score was 4.25.
`CCOc1ccn(-c2ccc(F)cc2)c(=O)c1C(=O)Nc1ccc(Oc2ccnc(N)c2Cl)c(F)c1` showed a neurite formation score of 4.21.
Work on `C=CC(=O)Nc1ccc2ncnc(Nc3cccc(Br)c3)c2c1` yielded a neurite formation score of 3.71.
`COc1cc(CCc2cc(NC(=O)c3ccc(N4CC(C)NC(C)C4)cc3)n[nH]2)cc(OC)c1` (stereo not given) was tested, and the neurite formation score was 4.21.
`CNC(=O)c1cc(Oc2ccc3nc(N[C@@H]4CCCC[C@H]4O)sc3c2)ccn1` was tested, and the neurite formation score was 4.75.
`COc1c(OCCCN2CCOCC2)ccc2c3n(c(=NC(=O)c4cnc(N)nc4)nc12)CCN3` [BAY 80-6946 (Copanlisib)] gave a neurite formation score of 4.76.
Work on `O=C(Nc1c[nH]nc1-c1nc2ccc(CN3CCOCC3)cc2[nH]1)NC1CC1` yielded a neurite formation score of 5.92.
Work on `CNc1nc(Nc2ccc(C(=O)N3CCOCC3)cc2OC)ncc1Cl` yielded a neurite formation score of 4.58.
Work on `Cc1cc(N2CCOCC2)cc2[nH]c(-c3c(NC[C@@H](O)c4cccc(Cl)c4)cc[nH]c3=O)nc12` yielded a neurite formation score of 4.71.
Work on `COc1cc2nccc(Oc3ccc(NC(=O)NC4CC4)c(Cl)c3)c2cc1C(N)=O` [Lenvatinib (E7080)] yielded a neurite formation score of 4.38.
In the case of `COc1nccc(-c2c(-c3ccc(F)cc3)ncn2C2CCC(O)CC2)n1` (stereo not given), the neurite formation score is reported as 5.25.
With `c1cc(-c2cnn3cc(-c4ccc(OCCN5CCCCC5)cc4)cnc23)ccn1` [Dorsomorphin 2HCl] the neurite formation score was 3.92.
`Cc1cn(-c2cc(NC(=O)c3ccc(C)c(Nc4nccc(-c5cccnc5)n4)c3)cc(C(F)(F)F)c2)cn1` [Nilotinib monohydrochloride monohydrate] was tested, and the neurite formation score was 3.09.
Work on `CO[C@H]1C[C@@H]2CC[C@@H](C)[C@@](O)(O2)C(=O)C(=O)N2CCCC[C@H]2C(=O)O[C@H]([C@H](C)C[C@@H]2CC[C@@H](OP(C)(C)=O)[C@H](OC)C2)CC(=O)[C@H](C)/C=C(\C)[C@@H](O)[C@@H](OC)C(=O)[C@H](C)C[C@H](C)/C=C/C=C/C=C/1C` [Ridaforolimus (Deforolimus, MK-8669)] yielded a neurite formation score of 1.42.
Work on `CCS(=O)(=O)Nc1ccc2[nH]c(O)c(C(=Nc3ccc(CN4CCCCC4)cc3)c3ccccc3)c2c1` [Hesperadin] yielded a neurite formation score of 3.92.
With `O=C(Nc1ccc(-c2ccnc(Nc3ccc(N4CCOCC4)cc3)n2)cc1)C1CCCN1` (stereo not given) the neurite formation score was 4.92.
With `C=CC(=O)Nc1cccc(Oc2nc(Nc3ccc(N4CCN(C)CC4)cc3)ncc2Cl)c1` the neurite formation score was 4.25.
`CNC(=O)c1cc(Oc2ccc(NC(=O)Nc3ccc(Cl)c(C(F)(F)F)c3)c(F)c2)ccn1` [Regorafenib monohydrate] was tested, and the neurite formation score was 5.25.
Compound `Cc1[nH]c(/C=C2\C(=O)Nc3ccc(S(=O)(=O)N(C)c4cccc(Cl)c4)cc32)c(C)c1C(=O)N1CCN(C)CC1` has a neurite formation score of 5.04.
Compound `Cn1cnc2c(F)c(Nc3ccc(Br)cc3Cl)c(C(=O)NOCCO)cc21` [AZD6244 (Selumetinib)] has a neurite formation score of 5.54.
Compound `CN(C)Cc1cccc(N=C(c2ccccc2)c2c(O)[nH]c3cc(C(=O)N(C)C)ccc23)c1` has a neurite formation score of 5.54.
In the case of `CCCCCCCCCCCCc1ccc(S(=O)(=O)Nc2nncs2)cc1`, the neurite formation score is reported as 5.54.
In the case of `C[C@@H]1CCN(C(=O)CC#N)C[C@@H]1N(C)c1ncnc2[nH]ccc12`, the neurite formation score is reported as 3.92 and 5.58.
`CC(C)Nc1cc(-c2c[nH]c(C(=O)N[C@H](CO)c3cccc(Cl)c3)c2)c(Cl)cn1` was tested, and the neurite formation score was 4.76.
With `Cc1c(CN2CCN(C(=O)[C@H](C)O)CC2)sc2c(N3CCOCC3)nc(-c3cnc(N)nc3)nc12` the neurite formation score was 4.42.
Work on `Cc1c[nH]c(/C=C2\C(=O)Nc3ccccc32)c1CCC(=O)O` yielded a neurite formation score of 5.92.
`CN1CCN(c2ccc(Nc3cc(-c4cccc(-n5ccc6cc(C7CC7)cc(F)c6c5=O)c4CO)cn(C)c3=O)nc2)CC1` gave a neurite formation score of 4.58.
Work on `CC(=O)Nc1cccc(-n2c(=O)n(C3CC3)c(=O)c3c(Nc4ccc(I)cc4F)n(C)c(=O)c(C)c32)c1` [Trametinib DMSO solvate] yielded a neurite formation score of 4.92.
Compound `Nc1ccc(-c2ccc3ncc4ccc(=O)n(-c5cccc(C(F)(F)F)c5)c4c3c2)cn1` [Torin 2] has a neurite formation score of 3.42.
For `COc1c(C)c(C(=O)c2ccc(N)c(C(=O)O)c2)n2ccccc12`, the neurite formation score was 5.25.
`Cc1ccc(NC(=O)c2cccc(N(C)C)c2)cc1NC(=O)c1ccc(O)cc1` was tested, and the neurite formation score was 4.58.
Work on `O=[N+]([O-])c1ccc(-c2nc(-c3ccc(F)cc3)c(-c3ccncc3)[nH]2)cc1` yielded a neurite formation score of 4.25.
With `C=CC(=O)Nc1cccc(Sc2nc(Nc3ccc(N4CCN(C)CC4)cc3)ncc2Cl)c1` the neurite formation score was 4.71.
With `Cn1cc(-c2ccc3ncc(Cc4ccc5ncccc5c4)n3n2)cn1` the neurite formation score was 4.92.
